Source: PubChem (University of Kansas High Throughput Screening Laboratory)
An excerpt weighted towards active compounds, which were near 3.5% of everything screened.
Pf apPOL inh: Pf-apPOL DNA polymerase inhibition; Recombinant Pf-apPOL, molecular beacon fluorescence, 1.5 h; inhibition, % at 10 µM; 0.25% of 210,000 active; AID 1794808
mHTT CaM bind: mHTT-calmodulin interaction abrogation; AlphaScreen His-mHTT/GST-CaM binding, luminescence; inhibition, % at 15 µM; 3.6% of 190,000 active;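 also: 0% = both proteins with DMSO and 100% = one protein alone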
* marks the source's active call; other numbers are inactive results; i = inactive; nt = no result given; ! = a repeat was not active. Rule as the data show it: active = inhibition above about 50%; inactive = the rest.

SMILES	Pf apPOL inh	mHTT CaM bind
COc1ccc(C(=O)Nc2ccc(Cl)c(-c3nc4ncccc4o3)c2)cc1	-1.3	17.0
CN(C)C(=O)c1ccc2c(c1)nnn2C1CCCCC1	-1.8	-1.4
O=C1Nc2ccc(Br)cc2/C1=C/c1ccccc1Cl	-1.7	11.0
COc1ccc(-n2nc3c(c2NC(=O)c2cccc(OC)c2)CSC3)cc1	-2.7	34.0
Cc1sc(NC(=O)c2ccco2)c(C(c2ccccc2)N2CCCC2)c1C (centres undefined)	-4.7	19.7
O=C(Nc1ccc(F)cc1F)c1ccc(Cl)cc1Cl	-4.2	-10.7
CCc1ccccc1NC(=O)N1CCC2(CC1)SCC(=O)N2CCOC	-3.4	-12.0
Clc1ccc(-c2cnc3n2CCC3)cc1Cl	-4.9	89.0*
NC(=O)CNC(=O)C1CCCc2c1[nH]c1ccc(Cl)cc21 (centres undefined)	-7.2	10.2
CC(Oc1ccc(Cl)cc1Cl)C(=O)Nc1ccncc1 (centres undefined)	-3.9	-3.5
O=C(CSc1nnc(-c2ccco2)c(-c2ccco2)n1)Nc1cccc(Br)c1	-3.3	100.0*
Cc1cc(NS(=O)(=O)c2ccc(Nc3nc(-c4c(C)nc5ncccn45)cs3)cc2)no1	-2.0	22.0
O=[N+]([O-])c1ccccc1S(=O)(=O)Nc1ccc(SC(F)F)cc1	1.4	5.9
CN1C(=O)C2CCCCN2c2ccc(C(=O)NCCN3CCCC3)cc21 (centres undefined)	-2.3	19.8
Fc1ccc(-c2nc(Cn3ccnc3)no2)cc1	-1.0	-4.7
COc1ccc(-c2cc(-c3cc(C)ccc3O)[nH]n2)cc1	-17.6	70.2*
O=C1c2[nH]nc(-c3ccccc3)c2C(c2ccccc2[N+](=O)[O-])N1c1ccccc1 (centres undefined)	-0.9	59.0*
CCc1ccc(NC(=O)N2CCC(n3c(-c4ccco4)nc4cccnc43)C2)cc1 (centres undefined)	-0.4	51.1*
CC(=O)N1CCc2[nH]c3ccc(C(=O)N4CCOCC4)cc3c2C1	-0.8	35.7
CCCN1C(=O)Cc2ccccc2C1C(=O)NCCCOC (centres undefined)	-1.9	15.8
CCNC(=O)C1CCN(c2ccc(NC(=O)NC)cn2)CC1	-3.9	1.1
CCOc1ccccc1NC(=O)N1CCC2(CC1)Nc1cc(F)ccc1-n1cccc12	3.6	52.2*
COc1cc(/C=C2/SC(N(C)c3ccc(O)cc3)=NC2=O)ccc1O	3.3	11.0
Cc1ccsc1C(=O)N1CCC(n2nc(-c3ccsc3)ccc2=O)CC1	2.4	96.2*
COc1ccc(CCNS(=O)(=O)c2ccc(C)cc2)cc1OC	-5.1	-6.1
SMILES	Pf apPOL inh	mHTT CaM bind
O=C(C1CC12CCC2)N1CCc2ccccc21 (centres undefined)	nt	-9.4
Cc1cccc(-c2nccc(C3CCCN(C(=O)C(C)(C)C)C3)n2)c1 (centres undefined)	-1.7	5.1
CCN1CCN(CCNC(=O)CC2CCN(C(=O)c3ccccc3)CC2)CC1	-2.9	-6.1
Cc1ccc(C2=NNC3(S2)C(=O)Nc2ccc(C)cc23)cc1 (centres undefined)	0.2	100.0*
Cc1ccc(C)c(Cc2c(C)nc(C)nc2N2CCN(C(=O)C3CCOC3)CC2)c1 (centres undefined)	3.4	38.0
Cn1nc(COCc2ccccc2)c2c1CCN(C(=O)Cc1cccc(F)c1)C2	-2.4	55.5*
O=C(c1cc2cn(C3CC3)cc2s1)N1CCOCC1	-4.8	4.9
O=C(O)CC1SC(c2ccc3c(c2)OCO3)=NC1=O (centres undefined)	51.8*	nt
O=C(NCCCN1CCOCC1)c1ccccc1[N+](=O)[O-]	-8.7	-4.1
O=C(c1ccc2c(c1)OCO2)N1CCC2(C1)NCc1ccccc1NC2=NC1CCCC1 (centres undefined)	-7.2	10.9
O=[N+]([O-])c1cccc(C2Nc3c(cccc3[N+](=O)[O-])C3C=CCC32)c1 (centres undefined)	-5.6	72.0*
CCN(CC)c1cc(C)c2cc(NC(=O)/C=C/c3ccc4c(c3)OCO4)ccc2n1	-8.1	20.0
COc1ccc(Br)cc1/C=C1\N=C(c2ccc(Cl)c([N+](=O)[O-])c2)OC1=O	3.6	-6.0
Fc1ccc(N2CCN(c3ncc4c(n3)CCN(Cc3ccccc3)C4)CC2)cc1	-4.0	14.1
O=C(CCc1csc(NC(=O)NC2CCCCC2)n1)NCCC1=CCCCC1	-9.4	-10.0
N#CC(C#N)=C1C(Cl)=C(N2CCCCC2)c2ccccc21	3.4	56.0*
O=C(/C=C/c1ccco1)Nc1c2c(nn1-c1ccc(F)cc1)CSC2	0.6	98.0*
